Here are results for 20 compounds from ChEMBL document CHEMBL3988442, “University of Dundee, Small-Polar-MMV Screening Library” (2021).

SMILES strings stand for the structures.

The target in the test is AMP-activated protein kinase, AMPK (Homo sapiens) (UniProt P54646+O43741+P54619+Q9UGJ0+Q9Y478+Q13131+Q9UGI9). Briefly: AMP-dependent Kinase enzyme assay. An in vitro enzyme assay that detects ADP turnover that is directly proportional to AMPK activity. This uses naive AMPK that is activated during the assay with MK-8722. The test is classed as functional. Also noted: scale not given: direction of the effect not stated beside the values. The settings on record: 30 µM.
As to `CNC(=O)C1CCN(C(=O)c2ccn(-c3ccc(F)cc3)n2)CC1`, the Percent Effect worked out at 1.73%.
Then `COc1cccc([C@@H]2CN(C(=O)c3ccc(C)cc3O)C[C@H]2C(=O)O)c1`, with -1.7%.
With `O=C(Cc1cccc(F)c1)NCCNCc1ccco1`, the Percent Effect is 7.05%.
Consider `Cc1ncsc1C(=O)NC1CCN(CC(=O)NCc2ccccc2)CC1`, for which the Percent Effect came out at 0.646%.
As to `CCN1CC(C(=O)N(C)Cc2ccon2)CC1=O` (stereo not given), the Percent Effect was -1.95%.
As for `COCc1c(C(=O)O)nnn1Cc1cccc(C(F)(F)F)c1`, the Percent Effect was -2.19%.
Then `O=C(NCC(O)c1cccc(F)c1)c1cccnc1O` (stereo not given), with -2.16%; and `Cc1nc(CN2CCOC(Cn3cncn3)C2)nc2ccccc12` (stereo not given), with 3.13%; and `CCc1nnc2n1CCN(C(=O)CN(C)Cc1ccccc1)C2`, with -9.27%.
Next, `CCn1nc(C)c(CNC(=O)c2cn(CCC3CCCCN3)nn2)c1C` (stereo not given): 0.29%; `CCS(=O)(=O)Nc1ccc(C(=O)NCCCN2CCCC2)cc1`: 2.99%.
On to `COc1cccc(CN(C)C(=O)CSc2ccc3c(c2)OCCO3)c1`, for which the Percent Effect was found to be 15.3%.
Consider `CC(C)c1cnc(CNc2c(F)cccc2-n2cccn2)o1`, for which the Percent Effect is -3.66%.
Then `O=S(=O)(Cc1ccccc1F)NCCCN1CCCCC1`, with -0.488%.
Then `CN(C)S(=O)(=O)N1CC[C@@H]2CN(Cc3cnn(C)c3)C[C@@H]2C1`, with 26.8%; and `CN(C(=O)Cc1ccc2c(c1)OCCO2)C1CCCC1`, with 1.6%; and `C1CC(NCc2nc(C3CC3)no2)CN(Cc2noc(C3CC3)n2)C1` (stereo not given), with -2.39%.
Next, `COCCN1C[C@@H]2CCCO[C@@H]2[C@H](NC(=O)c2cnccn2)C1`: 1.63%; `Cc1nc2cc(C(=O)N3CCCC(n4cncn4)C3)ccc2n1C` (stereo not given): -2.29%.
Turning to `Cc1ccc(CN2CC(C(=O)N3CCCC3)C3(CCOCC3)C2)s1` (stereo not given), the Percent Effect stood at 0.717%.
